Results filed as inconclusive are left out. A call without a number means that no potency is given here. The source made the active and inactive calls. Calls come from the whole dose curve; as a rule, active = well fitted inhibition curve with a large enough effect; inconclusive = small, poorly fitted or top-dose-only effect; inactive = no such curve, though single readings can be large or run the other way.

A short description of this experiment: Counterscreen qHTS assay for inhibitors of N-terminal methyltransferase 1 (NTMT1): SPKRIA Counterscreen Assay. To be noted: biochemical qHTS; series mostly up to 99.2 µM. The text has this: Assay Submitter (PI): Rong Huang Ph.D,
Purdue University, West Lafayette, IN 47907
The N-terminal methytransferase 1 is the first methyltransferase that methylates protein alpha-N-amines and plays an important role in regulating cell mitosis, chromatin interactions and DNA repair. It is observed to be over-expressed in various cancer patient tissues like malignant melanoma and colorectal cancer tissues. Knockdown of NTMT1 in cancer cells causes cell mitotic defects and enhances sensitivity to DNA damaging chemotherapeutics. […] These critical cellular processes in which NTMT1 is implicated, coupled with emerging links to cellular dysfunction, strengthen the inference that NTMT1 is a compelling novel anticancer target. Progress have been made in understanding the molecular properties of NTMT1 and the biological consequences of protein alpha-N-terminal methylation, but there are no specific small molecule probes available for NTMT1 to fully characterize its MTase activity. To address this unmet need, a panel of assay is created and established to enable quantitative high-throughput screening (qHTS) for novel, potent, and selective small molecule NTMT1 inhibitors. Two orthogonal qHTS that use different reagents (ThioGlo vs. MTaseGlo) are developed for primary robotic screening against the NCATS chemical library of more than 400,000 small molecules. Identified inhibitors are reacquired, validated, and further characterized.
MTaseGlo Assay is a luminescence screen that measure the activity of methyltransferases based on the reaction product S-adenosyl homocysteine (SAH). The substrate SAM is converted to SAH upon enzyme activation. MTase-Glo reagent and detection solution convert SAH to ATP and measure the light from the luciferase reaction. Nicotinamide N-methyltransferase (NNMT) is a cystolic enzyme that catalyzes the transfer of a methyl group from the co-factor SAM onto the substrate, nicotinamide (NA) to form 1-methyl-nicotinamide (MNA) and SAH. NNMT MTaseGlo assay is used as a counterscreen to evaluate selectivity of identified inhibitors.
SPKRIA and Ac-RCC-10 control is provided by the Huang laboratory.
PROTOCOL TABLE; SEQUENCE No. (e.g., 1, 2, 3, etc.); […] (e.g., Cells, Incubation, Reagent, etc.); VALUE; DESCRIPTION
1; Reagent; 3 uL; dispense assay buffer.
2; Compound; 23 nL; pin compounds and control into the assay plate.
3; Time; 15 min; room temperature incubation.
4; Reagent; 1 uL; dispensed [4x] substrate or buffer.
5; Time; 30 min; incubate at room temperature.
6; Reagent; 1 uL; dispense MTase-Glo Reagent (R).
7; Time; 30 min; incubate at room temperature.
8; Reagent; 5 uL; dispense [1x] MTase-Glo Detection Solution to allow for ADP to be converted to ATP.
9; Centrifugation; 1,000 RPMs; assay plates were centrifuged.
10; Incubation; 30 min; room temperature.
11; Detection; Luminescence; ViewLux plate reader (clear filter, 10 second exposure).
NOTES (numbers refer to Sequence numbers above; values are from representative experiments)
1; Dispense the assay buffer into Greiner 1536-well black / solid bottom assay plate (Greiner Bio One, Monroe, NC).
2; Pin control inhibitor Ac-RCC1-10 at a final concentration range of 234 nM to 143 uM using a Wako Pin Tool (Wako Automation USA) equipped with a 1536-slotted pin array (Wako Automation, Richmond, VA). Pin compound library into the assay plates (columns 5 - 48) at a final concentration range of 97 nM to 250 uM.
3; Incubate the assay plates at room temperature.
4; Dispense 1 uL of substrate SPKRIA solution (final concentration 1 uM) or 1 uL buffer was added to the wells bringing the final assay volume to 4uL. The assay plate was covered with metal lids.
5; Incubate the assay plate at room temperature.
6; Dispense 1 uL of 5x MTase-Glo Reagent in the assay plate.
7; Incubate at room temperature to allow for SAH to be converted to ADP
8; Dispense 5 uL of 5x MTase-Glo Detection Solution in the assay plate to allow for ADP to be converted to ATP.
9; Assay plates were centrifuged for 15 seconds.
[…]
(In general: Counterscreens check selectivity or assay interference.)
For the molecule `COc1cccc(C(=O)Nc2nc3c(s2)CCCC3)c1`, the Potency is 50.1 µM (active).
`Cc1cccc(C(=O)Nc2sc3c(c2C(=O)O)CCCC3)c1`: the Potency is 50.1 µM (active).
For the molecule `CC(=O)Nc1sc2c(c1-c1ccc3scnc3c1)CCNC2`, the Potency entry was “inactive”.
With `O=c1c2cc3c(cc2nc2sc(Nc4ccccc4)nn12)OCO3` the entry was “inactive”.
With `COc1cc2ncnc(Nc3cccc(Cl)c3)c2cc1OC` the figure was 22.4 µM (active); with `CC(=O)C1CCC2C3CCC4=CC(=O)CCC4(C)C3CCC12C` (stereo not given), “inactive”; with `Cc1ccc(-n2ncc3c(NCCO)ncnc32)cc1Cl`, 31.6 µM (active).
Then `Cc1cc2c(s1)c1cnn(Cc3ccc(C)c(F)c3)c(=O)c1n2C`, with “inactive”.
As to `Cc1cccc(-n2cnc3cc(C(=O)NC4CCCC4)ccc32)c1`, the Potency was 44.7 µM (active).
Regarding `CN1CCCN=C1/C=C/c1cccs1`, the Potency entry is “inactive”.
Consider `NC(=O)C1CCN(c2nc(-c3ccc(F)cc3)cs2)CC1`, for which the Potency was 44.7 µM (active).
`COc1ccc(Nc2ncnc3sc4c(c23)CCCC4)cc1`: the Potency was 20 µM (active).
For `NC(=O)C1CCN(c2nc(-c3ccccc3Cl)cs2)CC1`, the Potency entry was “inactive”.
`O=c1cc(-c2ccccc2)oc2ccccc12`: the Potency is 112 µM (active).
On to `O=C(O)c1ccc(-c2noc(-c3cccc(Cl)c3)n2)cc1`, for which the Potency entry was “inactive”.
As to `COc1ccccc1C(=O)Nc1onc2c1CCCC2`, the Potency entry is “inactive”.
As for `C[C@]12CC[C@@H]3c4ccc(O)cc4CC[C@H]3[C@@H]1C[C@@H](O)[C@@H]2O`, the Potency result was “inactive”.
As for `CN(C)CCC=C1c2ccccc2C=Cc2ccccc21`, the Potency result is “inactive”.
Then `COc1cc(/C=C\c2ccc(O)cc2)cc(OC)c1`, with “inactive”; and `O=C(Nc1onc2c1CCCC2)c1ccccc1`, with “inactive”; and `O=C(Nc1ccc2c(c1)CCC2)Nc1nnc(-c2ccncc2)s1`, with “inactive”.
As to `Oc1cccc(Nc2cc(-c3ccccc3)ncn2)c1`, the Potency is 39.8 µM (active).
In the case of `Oc1ccc(-c2nc(-c3ccc(F)cc3)c(-c3ccncc3)[nH]2)cc1`, the Potency was 44.7 µM (active).
As to `NC(=O)C1CCN(c2nc(-c3ccc4c(c3)CCO4)cs2)CC1`, the Potency result was “inactive”.
Then `Cc1ccnc(NC(=S)N2CCNCC2)c1`, with “inactive”; and `COc1cc(C)c(/C=C/C(C)=C/C=C/C(C)=C/C(=O)O)c(C)c1C`, with “inactive”; and `CN(C)C(=O)c1ccc(-c2cc[nH]c(=O)c2N)cc1`, with “inactive”.
In the case of `CCC1(C)CC(=O)NC1=O` (stereo not given), the Potency result was “inactive”.
`O=C(Nc1nc2c(s1)CCCC2)c1ccccc1F`: the Potency is 39.8 µM (active).
Turning to `COc1cccc(/C=C/c2nc(C#N)c(NCCN(C)C)o2)c1`, the Potency entry was “inactive”.
Regarding `COc1ccc2[nH]c(S(=O)Cc3ncc(C)c(OC)c3C)nc2n1` (stereo not given), the Potency result is “inactive”.
Then `Cc1c(Cl)ccc2sc(N3CCN(C(=O)C4CC4)CC3)nc12`, with “inactive”; and `OCc1cccc(-c2noc(-c3ccccc3F)n2)c1`, with “inactive”; and `c1cncc(-c2ccc3ncnc(NCc4cccs4)c3c2)c1`, with 44.7 µM (active).
With `CC[C@H](c1ccc(O)cc1)[C@@H](CC)c1ccc(O)cc1` the entry was “inactive”.
For `Cc1cc(C)nc(NC(=S)N2CCN(c3ccccn3)CC2)c1`, the Potency entry is “inactive”.
As for `CC(C)c1ccc(Nc2ncnc3c2nc2n3CCCC2)cc1`, the Potency is 50.1 µM (active).
Turning to `COc1ccc(C(=O)Nc2onc3c2CCCC3)cc1`, the Potency entry is “inactive”.
Turning to `COCCCNC(=O)CSc1c2c(nc3ccc(Cl)cc13)CCCC2`, the Potency result is “inactive”.
As for `Cc1ccc(-n2ncc3c(NCCCN(C)C)ncnc32)cc1Cl`, the Potency was 44.7 µM (active).

These data come from PubChem BioAssay AID1645879 (National Center for Advancing Translational Sciences (NCATS), 2021).
